This note sets out measurements from PubChem BioAssay.

“And” between values parts separate entries of the source, which are not always exact repeats. Identical values can stand only once. A number with no mark means an inactive call. The source made the active and inactive calls. Rule as the data show it, unless noted: active = nuclear beta-catenin stimulation mostly above about 4.2% (no sharp cut-off); inactive = mostly below about 10%. Peptide text beside a SMILES is read from it.

The subject of the first assay is Hepatitis C virus NS3 helicase. Briefly: HCV NS3 helicase inhibitors, primary screen, biochemical, fluorescence polarization, LOPAC1280 library (AID 687035; in the data active = inhibition above about 37%). The note with it: Purified HCV NS3 helicase, Cy5-dT15 ssDNA binding fluorescence polarization; hits give high values; concentration not given here. On the technique in general: In fluorescence polarisation assays a small probe gives low polarisation when free and higher when bound to something large.
By inhibition is commonly meant the change of the read-out against control, counted positive when it falls. `CN(C)[C@@H]1C(=O)C(C(N)=O)=C(O)[C@@]2(O)C(=O)C3=C(O)c4c(O)ccc(Cl)c4[C@@H](O)[C@H]3C[C@@H]12`: the inhibition was -3%.
Take `Cc1cc(N)c2ccccc2[n+]1CCCCCCCCCC[n+]1c(C)cc(N)c2ccccc21`: the inhibition is 2%.
Still for that read-out and setting: as for `C=Cc1c(C)c2cc3[nH]c(cc4nc(cc5nc(cc1[nH]2)C(C)=C5CCC(=O)O)C(CCC(=O)O)=C4C)c(C)c3C=C`, the figure is 140% (active); as for `CCN(CC)C(C)CN1c2ccccc2Sc2ccccc21` (stereo not given), -1%; as for `NCCCCCC(=O)O`, 1%.
In the case of `CCN(CC)CCNC(=O)c1ccc(NC(C)=O)cc1`, the inhibition was -3%.
Turning to `CNC[C@H](O)c1cccc(O)c1`, the inhibition was -1%.
As to `O=c1c(O)c(-c2ccc(O)c(O)c2)oc2cc(O)cc(O)c12`, the inhibition was 2%.
On the same count and under the same terms, as for `CC(=O)O[C@]1(C(C)=O)CC[C@H]2[C@@H]3C=C(Cl)C4=CC(=O)[C@@H]5C[C@@H]5[C@]4(C)[C@H]3CC[C@@]21C`, the figure is -1%.
Same read-out and setting: the result for `C[C@H]1O[C@@H](n2cc(F)c(=O)[nH]c2=O)[C@H](O)[C@@H]1O` reads -1%.
The same measure, in the same setting: the result for `CC1(C)NC(=O)N(c2ccc([N+](=O)[O-])c(C(F)(F)F)c2)C1=O` reads -2%.
For `C[N+](C)(C)CCCCCC[N+](C)(C)C`, the inhibition is 0% and -2%.

Tested on in the next assay: not listed separately
The experiment in a line: Cy5 fluorescence quenching or enhancement artefacts, artefact control for HCV NS3 helicase inhibitor project, biochemical, LOPAC1280 (AID 687037; call rule not given here). The settings on record: Cy5-DNA-NS3h complex fluorescence interference counterscreen. For orientation: Counterscreens check selectivity or assay interference.
On to `CCCC(C(=O)OCCN(CC)CC)(c1ccccc1)c1ccccc1`, for which the fluorescence ratio (interference) is 0.9.
Take `O=C(Nc1ccc([N+](=O)[O-])cc1Cl)c1cc(Cl)ccc1O`: the fluorescence ratio (interference) was 1.
The same measure, in the same setting: the result for `C=CC(N)CCC(=O)O` (stereo not given) reads 1; that for `CNC1(C)C2CCC(C2)C1(C)C` (stereo not given), 0.9; that for `NCCS`, 1.
Same read-out and setting: the result for `Nc1c2c(nc3ccccc13)CCCC2O` (stereo not given) reads 1; that for `CSc1ccc2c(c1)C(N1CCN(C)CC1)Cc1ccccc1S2` (stereo not given), 0.9.
With `Cc1ccc(C(=O)Nc2ccc(S(=O)(=O)O)c3cc(S(=O)(=O)O)cc(S(=O)(=O)O)c23)cc1NC(=O)c1cccc(NC(=O)Nc2cccc(C(=O)Nc3cc(C(=O)Nc4ccc(S(=O)(=O)O)c5cc(S(=O)(=O)O)cc(S(=O)(=O)O)c45)ccc3C)c2)c1`, the fluorescence ratio (interference) was 1.
Same read-out and setting: as for `C[N+]1(CCCCC[N+]2(C)CCCC2)CCCC1`, the figure is 1.
On the same count and under the same terms, the result for `CCCCCN(CCCCC)C(=O)C(CCC(=O)O)NC(=O)c1ccc(Cl)c(Cl)c1` (stereo not given) reads 0.9; that for `NC(=O)NO`, 1.
Same read-out and setting: as for `CCOC(=O)C(C)(C)Oc1ccc(Cl)cc1`, the figure is 1; as for `CC(=O)OC(C)C[N+](C)(C)C` (stereo not given), 0.9.
For `NNc1nncc2ccccc12`, the fluorescence ratio (interference) is 1.
For `COC(=O)[C@@H]1[C@H]2C[C@H]3c4[nH]c5ccccc5c4CCN3C[C@@H]2CC[C@@H]1O`, the fluorescence ratio (interference) was 1.1.
For the compound `CC(=O)Oc1ccccc1C(=O)O`, the fluorescence ratio (interference) is 1.
Take `Cn1cnc2c1c(=O)[nH]c(=O)n2C`: the fluorescence ratio (interference) was 1.
The same measure, in the same setting: the result for `C[n+]1cc2c3c(ccc2c2ccc4cc5c(cc4c21)OCO5)OCO3` reads 1; that for `CN(C)[C@@H]1C(=O)C(C(N)=O)=C(O)[C@@]2(O)C(=O)C3=C(O)c4c(O)ccc(Cl)c4[C@@H](O)[C@H]3C[C@@H]12`, 1.
The same measure, in the same setting: as for `Cc1cc(N)c2ccccc2[n+]1CCCCCCCCCC[n+]1c(C)cc(N)c2ccccc21`, the figure is 0.9.
Take `C=Cc1c(C)c2cc3[nH]c(cc4nc(cc5nc(cc1[nH]2)C(C)=C5CCC(=O)O)C(CCC(=O)O)=C4C)c(C)c3C=C`: the fluorescence ratio (interference) is 2 (active).
Same read-out and setting: the result for `CCN(CC)C(C)CN1c2ccccc2Sc2ccccc21` (stereo not given) reads 1; that for `NCCCCCC(=O)O`, 0.9; that for `CCN(CC)CCNC(=O)c1ccc(NC(C)=O)cc1`, 1.
The same measure, in the same setting: as for `CNC[C@H](O)c1cccc(O)c1`, the figure is 1; as for `O=c1c(O)c(-c2ccc(O)c(O)c2)oc2cc(O)cc(O)c12`, 0.9.
Still for that read-out and setting: the result for `CC(=O)O[C@]1(C(C)=O)CC[C@H]2[C@@H]3C=C(Cl)C4=CC(=O)[C@@H]5C[C@@H]5[C@]4(C)[C@H]3CC[C@@]21C` reads 0.9; that for `C[C@H]1O[C@@H](n2cc(F)c(=O)[nH]c2=O)[C@H](O)[C@@H]1O`, 1; that for `CC1(C)NC(=O)N(c2ccc([N+](=O)[O-])c(C(F)(F)F)c2)C1=O`, 1.
`C[N+](C)(C)CCCCCC[N+](C)(C)C`: the fluorescence ratio (interference) is 1.

Tested on in another assay: not listed separately
The experiment in a line: stimulators of nuclear beta-catenin in C2C12, primary screen, imaging, WNT3A-conditioned medium, mouse C2C12, NPC library (AID 1117326). The note with it: at 10 µM, hits give high values.
With `CCCC(C(=O)OCCN(CC)CC)(c1ccccc1)c1ccccc1`, the nuclear beta-catenin stimulation is 0%.
As for `O=C(Nc1ccc([N+](=O)[O-])cc1Cl)c1cc(Cl)ccc1O`, the nuclear beta-catenin stimulation is 56.2% (active).
In the case of `C=CC(N)CCC(=O)O` (stereo not given), the nuclear beta-catenin stimulation was 1.7%.
Still for that read-out and setting: the result for `CC1(C)O[C@@H]2C[C@H]3[C@@H]4CCC5=CC(=O)CC[C@]5(C)[C@@]4(F)[C@@H](O)C[C@]3(C)[C@]2(C(=O)CCl)O1` reads -0.6%; that for `CNC1(C)C2CCC(C2)C1(C)C` (stereo not given), 0.3%.
As to `NCCS`, the nuclear beta-catenin stimulation was 0.2%.
Consider `OC[C@H]1O[C@@H](O[C@@H]2[C@@H](CO)O[C@](O)(CO)[C@H]2O)[C@H](O)[C@@H](O)[C@H]1O`, for which the nuclear beta-catenin stimulation was 2.4%.
On the same count and under the same terms, as for `Nc1c2c(nc3ccccc13)CCCC2O` (stereo not given), the figure is -0.8%; as for `CSc1ccc2c(c1)C(N1CCN(C)CC1)Cc1ccccc1S2` (stereo not given), 61.9% (active); as for `Cc1ccc(C(=O)Nc2ccc(S(=O)(=O)O)c3cc(S(=O)(=O)O)cc(S(=O)(=O)O)c23)cc1NC(=O)c1cccc(NC(=O)Nc2cccc(C(=O)Nc3cc(C(=O)Nc4ccc(S(=O)(=O)O)c5cc(S(=O)(=O)O)cc(S(=O)(=O)O)c45)ccc3C)c2)c1`, -3.6%.
Still for that read-out and setting: as for `C[N+]1(CCCCC[N+]2(C)CCCC2)CCCC1`, the figure is -1.8%.
The same measure, in the same setting: the result for `CCCCCN(CCCCC)C(=O)C(CCC(=O)O)NC(=O)c1ccc(Cl)c(Cl)c1` (stereo not given) reads -0.8%; that for `NC(=O)NO`, -0.1%; that for `CCOC(=O)C(C)(C)Oc1ccc(Cl)cc1`, 0%.
Turning to `CC(=O)OC(C)C[N+](C)(C)C` (stereo not given), the nuclear beta-catenin stimulation is 1.5%.
Still for that read-out and setting: the result for `NNc1nncc2ccccc12` reads -0.9%; that for `CCOC(=O)NNc1nncc2ccccc12`, 3.8%; that for `COC(=O)[C@H](Cc1ccccc1)NC(=O)[C@@H](N)CC(=O)O` (H-Asp-Phe-OMe), 4.5%.
Same read-out and setting: as for `COc1ccnc(CS(=O)c2nc3ccc(OC(F)F)cc3[nH]2)c1OC` (stereo not given), the figure is -0.4%; as for `COC(=O)[C@@H]1[C@H]2C[C@H]3c4[nH]c5ccccc5c4CCN3C[C@@H]2CC[C@@H]1O`, 1%.
For `CC(=O)Oc1ccccc1C(=O)O`, the nuclear beta-catenin stimulation is -0.3%.
Same read-out and setting: as for `Cn1cnc2c1c(=O)[nH]c(=O)n2C`, the figure is 0.9%; as for `O=C(COc1ccc(Cl)cc1)N1CCN(Cc2ccc3c(c2)OCO3)CC1`, 1%; as for `C[n+]1cc2c3c(ccc2c2ccc4cc5c(cc4c21)OCO5)OCO3`, 32.4%.
On the same count and under the same terms, as for `CN(C)[C@@H]1C(=O)C(C(N)=O)=C(O)[C@@]2(O)C(=O)C3=C(O)c4c(O)ccc(Cl)c4[C@@H](O)[C@H]3C[C@@H]12`, the figure is 6.3%; as for `Cc1cc(N)c2ccccc2[n+]1CCCCCCCCCC[n+]1c(C)cc(N)c2ccccc21`, 25%.
For the compound `C=Cc1c(C)c2cc3[nH]c(cc4nc(cc5nc(cc1[nH]2)C(C)=C5CCC(=O)O)C(CCC(=O)O)=C4C)c(C)c3C=C`, the nuclear beta-catenin stimulation was -3.7%.
With `CCN(CC)C(C)CN1c2ccccc2Sc2ccccc21` (stereo not given), the nuclear beta-catenin stimulation was 3.4%.
Still for that read-out and setting: as for `NCCCCCC(=O)O`, the figure is 2.8%; as for `CCN(CC)CCNC(=O)c1ccc(NC(C)=O)cc1`, -1.2%; as for `CCOC(=O)c1ccc(N)cc1`, 0.3%.
Same read-out and setting: the result for `CNC[C@H](O)c1cccc(O)c1` reads 1.9%.
Still for that read-out and setting: as for `O=c1c(O)c(-c2ccc(O)c(O)c2)oc2cc(O)cc(O)c12`, the figure is 2.6%.
As for `O=C(OCC(O)CO)c1ccccc1Nc1ccnc2cc(Cl)ccc12` (stereo not given), the nuclear beta-catenin stimulation is 3.1%.
Regarding `CC(=O)O[C@]1(C(C)=O)CC[C@H]2[C@@H]3C=C(Cl)C4=CC(=O)[C@@H]5C[C@@H]5[C@]4(C)[C@H]3CC[C@@]21C`, the nuclear beta-catenin stimulation is 1.2%.
With `C[C@H]1O[C@@H](n2cc(F)c(=O)[nH]c2=O)[C@H](O)[C@@H]1O`, the nuclear beta-catenin stimulation was 1.3%.
On the same count and under the same terms, the result for `CC1(C)NC(=O)N(c2ccc([N+](=O)[O-])c(C(F)(F)F)c2)C1=O` reads -0.3%.
Take `C[N+](C)(C)CCCCCC[N+](C)(C)C`: the nuclear beta-catenin stimulation is -0.3%.
